Compound activity deposited in PubChem BioAssay by several laboratories.
Cav3 T inh: inhibitors of human Cav3.2 T-type calcium channel | B-score at 10 µM | actives 4% (n = 100,000) | AID 449739 | Cav3.2-expressing cells, Fluo-4 calcium fluorescence FDSS; hits give low values | O95180;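 active = single-dose well whose peak fluorescence ratio is a statistical outlier from its plate by either plate-standardised score or position-corrected B-score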
PLAP activator: activates human placental alkaline phosphatase. purified PLAP enzyme, luminescent substrate read-out; hits give high values. actives 1.2% (n = 96,000). AID 696. P05187. activation fold at 20 µM; in the data active = activation fold above about 2
PostGolgi ctrl: growth of the yeast control strain, post-Golgi counter-screen; actives 5% (n = 98,000); inhibition, % at 10 µM; efflux-deficient yeast background strain, growth absorbance A615, 16 h
DAT uptake mod: human DAT dopamine uptake with cocaine, either direction; Q01959; LLC-PK1 hDAT cells, [14C]-dopamine uptake with cocaine IC80; actives deviate in either direction; B-score at 10 µM; actives 1.3% (n = 110,000); AID 449768;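 active = Z score or B-score, a plate-position-corrected score, falls beyond the plate's 99.7% confidence bounds, in either direction; inactive = both scores lie inside the 99.7% bounds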;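 also: scored against the spread of the other compound wells on the same plate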
Target sequence (Q01959 whole entry, looked up): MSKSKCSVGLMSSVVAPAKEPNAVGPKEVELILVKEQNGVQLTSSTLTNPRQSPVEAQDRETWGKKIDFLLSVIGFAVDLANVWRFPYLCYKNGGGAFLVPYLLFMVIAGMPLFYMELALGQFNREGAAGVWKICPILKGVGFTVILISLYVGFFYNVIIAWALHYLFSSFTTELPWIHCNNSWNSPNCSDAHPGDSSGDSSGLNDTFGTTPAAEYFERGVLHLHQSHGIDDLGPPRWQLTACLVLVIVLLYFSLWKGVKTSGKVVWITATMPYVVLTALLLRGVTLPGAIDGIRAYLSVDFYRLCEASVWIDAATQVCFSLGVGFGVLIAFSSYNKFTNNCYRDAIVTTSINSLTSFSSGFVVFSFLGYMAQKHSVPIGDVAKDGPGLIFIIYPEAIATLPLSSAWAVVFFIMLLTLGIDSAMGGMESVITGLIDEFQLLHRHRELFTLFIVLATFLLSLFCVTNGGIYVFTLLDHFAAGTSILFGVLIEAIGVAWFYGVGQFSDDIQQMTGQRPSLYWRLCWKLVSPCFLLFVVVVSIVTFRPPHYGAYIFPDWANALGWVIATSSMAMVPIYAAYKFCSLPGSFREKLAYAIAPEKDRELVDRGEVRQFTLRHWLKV
PostGolgi yeast: growth inhibition of a yeast mutant, post-Golgi transport screen; post-Golgi transport phenotypic cell assay; inhibition, % at 10 µM; actives 0.9% (n = 98,000);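 also: yeast cells grown in 1536-well plates; yeast grown about 18 h at 30C before absorbance read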
Starred values were filed as active, the others as inactive; nt = not tested or not shown. Sampled rows, rich in hits. Any-hit rate of the full collection: about 9.6%. Rule as the data show it, unless noted: active = inhibition above about 30%; inactive = the rest.

SMILES	Cav3 T inh	PLAP activator	PostGolgi ctrl	DAT uptake mod	PostGolgi yeast
Cc1ccc(SCCNC(=O)c2ccc(C)c([N+](=O)[O-])c2)cc1	-5.6*	0.5	9	1.1	0
COCCNC(=S)NNC(=O)c1ccco1	0.93	2.1*	4	1.4	8
O=C(c1cccn2c(=O)c3ccccc3nc12)N1CCN(Cc2ccc3c(c2)OCO3)CC1	-1.7	1.5	15	3.2*	17
CCCNC(=O)c1onc(CSc2ccncc2)c1C(=O)NCCC	-0.063	nt	nt	-0.31	nt
Cc1ccccc1-c1nc(S(=O)(=O)c2ccc(Br)cc2)c(NCc2cccnc2)o1	-2.5*	1.7	31*	0.68	0
CCOC(=O)C1CCN(c2ncnc3c2[nH]c2cccc(OC)c23)CC1	1.6	1.1	13	1.2	-1
O=C(CSc1nnc(CCc2ccccc2)n1-c1ccc(Cl)cc1)NCc1ccccc1	-5.9*	1.7	19	-0.29	12
Cc1ccc(C2CC(c3cccs3)=NN2C(=O)c2ccc(Br)o2)cc1 (stereo not given)	-4*	1.1	83*	-0.63	93*
N#CCc1ccc(C(=O)c2ccccc2F)s1	0.51	0.9	6	-1.6	4
Cc1n[nH]c(C)c1S(=O)(=O)N1CCCC(C(=O)NCc2cccs2)C1 (stereo not given)	-0.14	1	4	-0.42	10
O=c1c2c3c(sc2nc2n1CCCCC2)CCCC3	-0.49	1	31*	0.0031	-14
O=C(OCC#CCSc1nnc(-c2ccccc2)o1)c1cccs1	-3.8	0.7	8	-0.96	-7
CCN(CC)CC(=O)NCc1cc(-c2ccc(OC)cc2)no1	nt	0.9	9	-1.5	14
CCOC(=O)c1ccc(NC(=O)CN2CCc3ccccc3C2)cc1	-5.2*	0.9	9	0.62	-1
Cc1nn(C)cc1/C=C1\SC(=S)NC1=O	2.3	1.1	-1	-0.33	-2
Cc1ccc(C2=N/C(=C/c3cccs3)C(=O)N2Nc2ccccc2)cc1	-0.56	0.8	25	1.6	6
O=C(NCc1ccco1)c1cc(S(=O)(=O)N2CCOCC2)ccc1Cl	0.025	1.3	35*	-1.2	5
CCCCCCn1c(SCCC)nc2c1c(=O)[nH]c(=O)n2C	-2.2	1.1	27	0.022	-7
COCc1cc(=O)[nH]c(/N=C(\N)Nc2cccc(C)c2)n1	-0.6	2.4*	-1	-0.018	1
COc1ccc(S(=O)(=O)NCCSCc2ccco2)cc1Cl	-6*	0.8	-3	-1.1	3
CCCSc1nc(C)nc2c1c(=O)n(C)c(=O)n2C	0.32	1	-3	-0.82	-4
C/C(N)=C(/C#N)C(=O)CSc1nnc(Nc2cccc(C)c2)s1	-0.39	nt	nt	0.029	nt
Cc1ccc2c(c1)N(CCC(=O)NCCCOC(C)C)C(=O)C(C)O2 (stereo not given)	0.75	1.2	11	1.3	2
COc1ccccc1N1CCN(C(c2ccc(C)cc2)c2nnnn2C(C)C)CC1 (stereo not given)	-4.1	1.4	8	3.1*	2
O=S(=O)(Nc1ccc(N2CCOCC2)cc1)c1ccc2ccccc2c1	nt	1.3	48*	nt	4
SMILES	Cav3 T inh	PLAP activator	PostGolgi ctrl	DAT uptake mod	PostGolgi yeast
O=C(NCc1ccco1)C(c1ccccc1)N(C(=O)Cc1cccs1)c1ccccc1 (stereo not given)	0.0094	nt	nt	-0.24	nt
O=C(C1COc2ccccc2O1)N1CCN(Cc2ccc3c(c2)OCO3)CC1 (stereo not given)	-1	1.5	28	1.3	65*
CC(CO)Nc1nc(SCc2ccccc2)nc2sc3c(c12)CCC3 (stereo not given)	-1.6	1	50*	-0.081	1
c1ccc(Cn2cnc3ccccc32)cc1	1.6	nt	nt	-0.52	nt
O=C(CN(Cc1ccccc1)C(=O)c1ccco1)NCc1ccc(F)cc1	0.64	0.9	1	-0.04	-16
CCCn1nc2cc(C(=O)NCCc3cccs3)ccc2c1OCC	0.14	1.3	11	0.063	18
Cc1csc(SCC(=O)NC(=O)NCc2ccccc2)n1	-1.5	0.9	42*	0.39	6
C#Cc1ccc([C@H]2C=C(C(=O)NCc3nc4ccccc4[nH]3)O[C@@H](OCC)[C@@H]2CCCO)cc1	-1.4	nt	nt	4.2*	nt
Cc1ccc(-n2ncc3c(=O)n(CC(=O)OCc4ccccc4)cnc32)cc1	0.56	0.9	36*	0.085	-2
Cc1ccc(C(=O)CSc2nnc(CNc3nc(-c4ccccc4)cs3)n2C)cc1	-4.6*	1.4	25	-0.073	11
Brc1ccc2ncnc(Nc3ccc(N4CCOCC4)cc3)c2c1	-0.11	0.9	2	0.32	4
O=[N+]([O-])c1cc(C(F)(F)F)ccc1NCCc1c[nH]c2ccc(O)cc12	-0.65	0.5	55*	0.32	29
COC(=O)Nc1ccc(S(=O)(=O)N2CCC(C)CC2)cc1	-0.19	0.8	18	0.6	-14
CC1CC(C)CN(Cc2nc3c(c(=O)n(C)c(=O)n3C)n2CCN2CCOCC2)C1 (stereo not given)	-0.48	1.5	-8	0.65	-2
CCC(CC)NC(=O)COC(=O)c1ccc(NS(=O)(=O)c2ccc3c(c2)OCCO3)cc1	nt	1.9	0	nt	2
O=C(CSc1nc2ccccc2n1Cc1ccccc1)N/N=C/c1ccco1	-4*	1.4	6	-0.83	-2
NC1=NS(=O)(=O)NC1c1cccc(Cl)c1 (stereo not given)	0.052	1	1	-0.21	-2
COc1ccc(C(=O)c2c(-c3ccsc3)oc3ccc(-c4ccc(OC)cc4)cc23)cc1	-1	nt	nt	-1.8	nt
CCOC(=O)COc1ccccc1C1Nc2ccccc2C(=O)N1c1cccc(Cl)c1 (stereo not given)	-2.2	1.1	13	0.47	44*
COC(C/C=C/C(=O)[C@H](C)OCc1ccccc1)OC	1.8	nt	nt	-0.29	nt
COc1ccc(CC(=O)OCC(=O)NC(=O)NC23CC4CC(CC(C4)C2)C3)cc1	-8*	1	13	0.54	-3
O=C(Cn1cc([N+](=O)[O-])cn1)N1N=C(C(F)F)CC1(O)C(F)F (stereo not given)	0.007	nt	nt	-0.022	nt
